# Source: PubChem BioAssay (NCATS)
# Values joined by “and” are separate entries in the source; they are usually repeats but may differ in a detail not shown here. Equal entries are not always repeated. Records with an inconclusive call do not appear. Active and inactive are the calls of the source. Unless noted, calls come from the whole dose curve; as a rule, active = well fitted curve in the direction sought with a large enough effect; inconclusive = small, poorly fitted or top-dose-only effect, or another doubt; inactive = no such curve, though single readings can be large; an effect the other way counts as inactive or inconclusive.
# Assays:
# [1] = target: Cytochrome P450 2D6 (Homo sapiens) (UniProt P10635); experiment: Cytochrome P450 family 2 subfamily D member 6 (CYP2D6) small molecule antagonists: luciferase biochemical (cell-free) qHTS assay (AID 1645840; active = well fitted curve in the direction sought with a large enough effect in the repeat runs; an effect the other way counts as inactive or inconclusive; note: % is set by controls: 0 for no effect and ±100 for the full control effect; nearly all actives have a fitted effect of over 55% in size)
# Sequence of Cytochrome P450 2D6 (Homo sapiens) (P10635 whole entry, looked up): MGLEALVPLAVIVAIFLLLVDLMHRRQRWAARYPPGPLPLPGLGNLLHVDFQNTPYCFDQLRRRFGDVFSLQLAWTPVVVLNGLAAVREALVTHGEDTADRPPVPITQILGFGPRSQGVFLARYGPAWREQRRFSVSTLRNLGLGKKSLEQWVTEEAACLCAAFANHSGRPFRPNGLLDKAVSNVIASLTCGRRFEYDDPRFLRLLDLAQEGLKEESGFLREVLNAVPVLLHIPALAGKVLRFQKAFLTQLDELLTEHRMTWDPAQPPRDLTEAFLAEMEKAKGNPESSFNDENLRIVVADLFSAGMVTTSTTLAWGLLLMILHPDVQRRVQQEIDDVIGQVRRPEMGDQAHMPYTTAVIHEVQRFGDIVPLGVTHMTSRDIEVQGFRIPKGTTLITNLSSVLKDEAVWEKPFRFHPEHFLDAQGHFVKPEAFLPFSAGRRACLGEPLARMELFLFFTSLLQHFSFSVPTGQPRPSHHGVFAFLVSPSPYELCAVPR
# Method in brief: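 P450-Glo luminescent screen: recombinant CYP2D6 enzyme–proluciferin substrate mix preincubated with compound 10 min at room temperature, then NADPH regeneration added for 1 h at room temperature. Detection reagent added for 20 min; luciferin light read as relative luminescence units.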
# [2] = Primary qHTS for inhibitors of nuclear receptor binding SET domain protein 2 (NSD2) in an isogenic RCH-ACV NSD2 p.E1099K mutant (9B) (AID 1645876); note: nearly all actives have a fitted effect of over 70% in size; note: potency is the fitted concentration of half-maximal effect
# [3] = Primary qHTS for inhibitors of nuclear receptor binding SET domain protein 2 (NSD2) in an RCH-ACV wild type WT cells (2C) (AID 1645877); note: nearly all actives have a fitted effect of over 70% in size; note: potency is the fitted concentration of half-maximal effect
# [4] = target: Cytochrome P450 2C9 (Homo sapiens) (UniProt P11712); experiment: Cytochrome P450 family 2 subfamily C member 9 (CYP2C9) small molecule antagonists: luciferase biochemical (cell-free) qHTS assay (AID 1645842; active = well fitted curve in the direction sought with a large enough effect in the repeat runs; an effect the other way counts as inactive or inconclusive; note: nearly all actives have a fitted effect of over 55% in size; note: potency is the fitted concentration of half-maximal effect; for activity change, negative = inhibition: % is set by controls: 0 for no effect and ±100 for the full control effect)
# Sequence of Cytochrome P450 2C9 (Homo sapiens) (P11712 whole entry, looked up): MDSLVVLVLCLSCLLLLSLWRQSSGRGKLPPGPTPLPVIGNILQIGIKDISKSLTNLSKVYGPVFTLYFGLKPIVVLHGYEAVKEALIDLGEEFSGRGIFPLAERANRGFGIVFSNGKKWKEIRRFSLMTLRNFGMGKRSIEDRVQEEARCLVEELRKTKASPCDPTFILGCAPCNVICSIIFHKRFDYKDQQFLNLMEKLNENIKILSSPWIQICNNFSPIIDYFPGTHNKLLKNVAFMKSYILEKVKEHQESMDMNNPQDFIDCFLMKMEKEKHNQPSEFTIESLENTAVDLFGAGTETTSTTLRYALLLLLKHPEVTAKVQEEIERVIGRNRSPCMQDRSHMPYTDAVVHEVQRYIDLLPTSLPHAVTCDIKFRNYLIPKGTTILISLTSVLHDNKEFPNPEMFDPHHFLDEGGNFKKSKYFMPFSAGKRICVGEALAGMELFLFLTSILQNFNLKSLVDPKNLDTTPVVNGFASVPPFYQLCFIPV
# Method in brief: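 Luminescence, after 20 min with luciferin detection reagent, reflected CYP2C9 turnover during a 1 h NADPH-driven reaction at 37C. Enzyme-substrate mix contained 0.4% bovine serum albumin and was preincubated with compound 10 min at room temperature.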
# Papain (Carica papaya) = Papain (Carica papaya) (UniProt P00784); experiment: Primary qHTS assay for inhibitors of the protease papain (AID 1645873);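 note: papain turnover of Z-FR-AMC read as the AMC fluorescence gain over 10 min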; note: potency is the fitted concentration of half-maximal effect; for activity change, negative = inhibition: % is set by controls: 0 for no effect and ±100 for the full control effect
# Sequence of Papain (Carica papaya) (P00784 whole entry, looked up): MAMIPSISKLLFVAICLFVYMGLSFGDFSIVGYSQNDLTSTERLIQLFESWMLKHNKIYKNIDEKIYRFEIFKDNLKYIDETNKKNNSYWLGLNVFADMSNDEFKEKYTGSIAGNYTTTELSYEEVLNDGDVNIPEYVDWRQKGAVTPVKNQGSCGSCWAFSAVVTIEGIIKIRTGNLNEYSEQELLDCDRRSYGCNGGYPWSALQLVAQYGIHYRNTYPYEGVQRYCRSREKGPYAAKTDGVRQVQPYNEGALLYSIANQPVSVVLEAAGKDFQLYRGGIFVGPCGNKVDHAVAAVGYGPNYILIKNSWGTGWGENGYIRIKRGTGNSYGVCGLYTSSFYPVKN
# [5] = NCATS anti-infectives library activity on HEK293 viability as a counter-qHTS vs the C. elegans viability qHTS (AID 1745854);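 note: HEK293 cells exposed to compounds for 24 hr before the viability read; % is set by controls: 0 for no effect and ±100 for the full control effect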
# Method in brief: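 Cytotoxicity in human HEK293 cells is measured by ATP-dependent CellTiter-Glo luminescence following a 24 hr incubation with titrated library compounds at 37C. Top final concentration is 41.7 uM.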
# [6] = target: Catechol O-methyltransferase (Homo sapiens) (UniProt P21964); experiment: Confirmatory Screen for Target Class Profiling of Small Molecule Inhibitors of Methyltransferases (AID 1745852; calls by dose curve; note: potency is the fitted concentration of half-maximal effect; for activity change, negative = inhibition: % is set by controls: 0 for no effect and ±100 for the full control effect); settings: MTase-Glo luminescence, SAH detection, recombinant enzyme; measured here: COMT max response; stronger effect = lower value
# Sequence of Catechol O-methyltransferase (Homo sapiens) (P21964 whole entry, looked up): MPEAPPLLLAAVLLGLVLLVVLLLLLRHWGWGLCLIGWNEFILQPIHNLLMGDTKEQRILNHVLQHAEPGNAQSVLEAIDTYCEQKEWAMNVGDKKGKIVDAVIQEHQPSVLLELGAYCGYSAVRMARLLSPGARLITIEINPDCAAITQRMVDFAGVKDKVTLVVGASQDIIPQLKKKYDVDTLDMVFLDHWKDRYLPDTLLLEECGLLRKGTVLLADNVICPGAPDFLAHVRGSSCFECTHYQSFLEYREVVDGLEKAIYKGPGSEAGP
# [7] = target: Guanidinoacetate N-methyltransferase (Homo sapiens) (UniProt Q14353); experiment: as above; settings: MTase-Glo luminescence, SAH detection, recombinant enzyme; activity change, negative = inhibition: at 57.3 µM (top of the series)
# [8] = target: Nicotinamide N-methyltransferase (Homo sapiens) (UniProt P40261); experiment: as above; settings: MTase-Glo luminescence, SAH detection, recombinant enzyme; measured here: NNMT max response; stronger effect = lower value
# Sequence of Nicotinamide N-methyltransferase (Homo sapiens) (P40261 whole entry, looked up): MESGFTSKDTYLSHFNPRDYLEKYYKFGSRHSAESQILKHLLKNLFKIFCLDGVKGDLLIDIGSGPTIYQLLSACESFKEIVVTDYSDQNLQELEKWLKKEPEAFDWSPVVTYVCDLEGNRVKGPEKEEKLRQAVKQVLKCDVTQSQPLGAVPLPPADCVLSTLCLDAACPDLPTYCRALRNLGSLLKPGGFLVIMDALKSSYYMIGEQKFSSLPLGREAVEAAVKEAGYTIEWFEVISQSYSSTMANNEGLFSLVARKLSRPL
# [9] = target: Phenylethanolamine N-methyltransferase (Homo sapiens) (UniProt P11086); experiment: as above; settings: MTase-Glo luminescence, SAH detection, recombinant enzyme; measured here: PNMT max response; stronger effect = lower value
# Sequence of Phenylethanolamine N-methyltransferase (Homo sapiens) (P11086 whole entry, looked up): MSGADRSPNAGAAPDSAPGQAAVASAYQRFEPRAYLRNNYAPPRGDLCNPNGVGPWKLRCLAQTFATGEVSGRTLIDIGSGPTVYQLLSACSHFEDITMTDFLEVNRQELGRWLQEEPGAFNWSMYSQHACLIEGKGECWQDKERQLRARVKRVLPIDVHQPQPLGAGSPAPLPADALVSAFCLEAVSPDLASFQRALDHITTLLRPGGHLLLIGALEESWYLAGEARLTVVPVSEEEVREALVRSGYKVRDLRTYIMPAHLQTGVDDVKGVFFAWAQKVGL
# [10] = target: N-terminal Xaa-Pro-Lys N-methyltransferase 1 (Homo sapiens) (UniProt Q9BV86); experiment: Confirmatory qHTS for Inhibitors of N-terminal methyltransferase 1 (NTMT1): MTaseGlo Assay (AID 1645874); settings: NTMT1 enzyme, MTase-Glo SAH luminescence; note: potency is the fitted concentration of half-maximal effect; nearly all actives have a fitted effect of over 65% in size
# Sequence of N-terminal Xaa-Pro-Lys N-methyltransferase 1 (Homo sapiens) (Q9BV86 whole entry, looked up): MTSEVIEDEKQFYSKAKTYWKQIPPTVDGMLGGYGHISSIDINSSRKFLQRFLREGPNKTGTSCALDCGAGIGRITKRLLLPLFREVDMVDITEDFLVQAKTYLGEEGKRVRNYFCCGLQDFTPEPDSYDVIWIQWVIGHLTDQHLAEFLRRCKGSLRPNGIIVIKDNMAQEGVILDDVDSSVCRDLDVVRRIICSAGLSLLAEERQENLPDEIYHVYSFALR
# Method in brief: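 Compounds are incubated with 125 nM NTMT1 and 100 uM SAM for 15 min before the SPKRIA peptide (1 uM) starts a 30 min room-temperature methylation. SAH is measured by coupled luciferase luminescence and curves fitted to a Hill equation.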
# [11] = target: Rap guanine nucleotide exchange factor 3 (Homo sapiens) (UniProt O95398); experiment: Confirmatory qHTS for antagonist of cAMP-regulated guanine nucleotide exchange factor 3 (EPAC1) (AID 1645880);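 note: plate controls were DMSO only for no effect and full effect of the ATA control for full effect; nearly all actives have a fitted effect of over 55% in size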
# Sequence of Rap guanine nucleotide exchange factor 3 (Homo sapiens) (O95398 whole entry, looked up): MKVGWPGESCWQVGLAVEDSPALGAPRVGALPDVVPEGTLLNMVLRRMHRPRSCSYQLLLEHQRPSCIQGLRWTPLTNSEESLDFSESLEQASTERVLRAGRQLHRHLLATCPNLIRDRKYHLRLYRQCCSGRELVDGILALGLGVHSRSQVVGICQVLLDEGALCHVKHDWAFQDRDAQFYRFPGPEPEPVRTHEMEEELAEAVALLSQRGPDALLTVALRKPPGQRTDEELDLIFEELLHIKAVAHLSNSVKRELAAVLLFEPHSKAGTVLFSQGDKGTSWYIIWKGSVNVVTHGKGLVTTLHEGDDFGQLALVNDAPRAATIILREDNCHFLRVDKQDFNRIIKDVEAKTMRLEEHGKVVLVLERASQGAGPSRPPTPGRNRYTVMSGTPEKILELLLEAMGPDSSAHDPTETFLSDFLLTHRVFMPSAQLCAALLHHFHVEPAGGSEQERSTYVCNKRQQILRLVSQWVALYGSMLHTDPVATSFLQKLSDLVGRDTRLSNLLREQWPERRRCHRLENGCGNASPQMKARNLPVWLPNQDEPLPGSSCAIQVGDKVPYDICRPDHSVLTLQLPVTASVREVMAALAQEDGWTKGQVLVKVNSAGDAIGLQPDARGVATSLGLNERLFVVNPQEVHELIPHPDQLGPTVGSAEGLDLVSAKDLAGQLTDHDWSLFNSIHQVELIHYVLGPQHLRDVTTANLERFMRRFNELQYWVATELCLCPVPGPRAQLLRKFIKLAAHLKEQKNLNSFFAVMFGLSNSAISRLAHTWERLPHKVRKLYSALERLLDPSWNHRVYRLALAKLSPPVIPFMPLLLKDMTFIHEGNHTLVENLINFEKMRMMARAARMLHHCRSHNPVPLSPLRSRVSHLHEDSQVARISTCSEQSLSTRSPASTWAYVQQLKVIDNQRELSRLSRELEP
# Method in brief: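 Nucleotide exchange uses 100 nM EPAC1, 250 nM RAP1B-BODIPY-GDP and 50 uM GDP, with compounds in a concentration-titration series. After 5 min at room temperature, fluorescence (480 nm ex/540 nm em) is read every 5 min for 30 min. Data are normalized to control ATA and DMSO.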
# [12] = target: Rap guanine nucleotide exchange factor 3 (Homo sapiens) (UniProt O95398); experiment: Confirmatory qHTS for agonist of cAMP-regulated guanine nucleotide exchange factor 3 (EPAC1) (AID 1645881);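 note: EPAC1 catalysed release of BODIPY-GDP from Rap1B seen as fluorescence loss; 100% = effect of cAMP agonist control; nearly all actives have a fitted effect of over 75% in size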
# [13] = target: Rap guanine nucleotide exchange factor 4 (Homo sapiens) (UniProt Q8WZA2); experiment: Confirmatory qHTS for antagonist of cAMP-regulated guanine nucleotide exchange factor 4 (EPAC2) (AID 1645885); note: % is set by controls: 0 for no effect and ±100 for the full control effect; nearly all actives have a fitted effect of over 25% in size
# Sequence of Rap guanine nucleotide exchange factor 4 (Homo sapiens) (Q8WZA2 whole entry, looked up): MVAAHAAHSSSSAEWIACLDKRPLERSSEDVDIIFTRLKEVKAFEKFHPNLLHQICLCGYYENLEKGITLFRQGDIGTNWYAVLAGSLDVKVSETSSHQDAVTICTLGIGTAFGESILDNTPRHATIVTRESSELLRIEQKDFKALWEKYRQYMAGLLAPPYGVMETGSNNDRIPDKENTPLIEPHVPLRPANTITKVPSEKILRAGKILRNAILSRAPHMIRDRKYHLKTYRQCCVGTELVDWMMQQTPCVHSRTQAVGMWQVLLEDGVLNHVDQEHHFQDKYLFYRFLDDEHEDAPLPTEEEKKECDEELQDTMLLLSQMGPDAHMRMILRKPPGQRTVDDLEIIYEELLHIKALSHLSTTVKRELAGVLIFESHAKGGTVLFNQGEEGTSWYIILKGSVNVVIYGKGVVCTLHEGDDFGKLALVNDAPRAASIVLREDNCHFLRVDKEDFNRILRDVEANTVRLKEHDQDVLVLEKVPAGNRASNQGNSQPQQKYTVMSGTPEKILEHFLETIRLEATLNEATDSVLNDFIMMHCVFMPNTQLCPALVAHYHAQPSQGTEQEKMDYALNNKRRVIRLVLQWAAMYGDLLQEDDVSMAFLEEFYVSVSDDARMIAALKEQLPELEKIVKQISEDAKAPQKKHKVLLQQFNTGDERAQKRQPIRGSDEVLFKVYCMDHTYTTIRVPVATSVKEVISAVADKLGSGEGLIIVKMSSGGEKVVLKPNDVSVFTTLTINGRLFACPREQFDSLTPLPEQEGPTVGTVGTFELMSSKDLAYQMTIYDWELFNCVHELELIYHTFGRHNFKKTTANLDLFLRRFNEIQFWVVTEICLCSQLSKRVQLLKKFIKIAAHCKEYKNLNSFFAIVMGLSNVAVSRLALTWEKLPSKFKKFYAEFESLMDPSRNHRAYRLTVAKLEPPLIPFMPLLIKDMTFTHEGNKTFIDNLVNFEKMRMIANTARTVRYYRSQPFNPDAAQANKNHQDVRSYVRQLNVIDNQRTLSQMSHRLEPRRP
# [14] = target: Rap guanine nucleotide exchange factor 3 (Homo sapiens) (UniProt O95398); experiment: Counterscreen qHTS for antagonist of cAMP-regulated guanine nucleotide exchange factor 3 (EPAC1) (AID 1645888);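 note: fluorescence loss as bound BODIPY-GDP is released from Rap1B; % of control where 0% means no effect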
# Method in brief: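 Rap1B-BODIPY-GDP 250 nM + GDP 50 uM; cpds 7-pt, final 9.74 nM–152 uM (activator mode) or from 7.32 nM upwards (inhibitor mode); RT; FI 480/540 nm at 5 and 30 min, then ± cAMP, reread.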
smiles,measurement,setting,value
C#C[C@]1(O)CC[C@H]2[C@@H]3CCc4cc(O)ccc4[C@H]3CC[C@@]21C,Potency,[1],inactive
same,Potency,[2],11.8 µM (active)
same,Potency,[3],18.8 µM (active) and 10.5 µM (active)
COC(=O)C1=C(C)NC(C)=C(C(=O)OCC(C)=O)C1c1ccccc1[N+](=O)[O-] (stereo not given),Potency,[4],8.71 µM (active)
same,Potency,[2],11.9 µM (active)
same,Potency,[3],11.9 µM (active)
CCCCC#Cc1nc(NC)c2ncn([C@@H]3O[C@H](CO)[C@@H](O)[C@H]3O)c2n1,Potency,Papain (Carica papaya),inactive
CCCCCCOc1ccccc1C(N)=O,Potency,[4],8.71 µM (active)
same,outcome,[5],inactive
O=C(O)CCCC[C@@H]1CCSS1,Potency,Papain (Carica papaya),inactive
CC[C@H]1OC(=O)[C@H](C)[C@@H](O[C@H]2C[C@@](C)(OC)[C@@H](O)[C@H](C)O2)[C@H](C)[C@@H](O[C@@H]2O[C@H](C)C[C@H](NC)[C@H]2O)[C@](C)(O)C[C@@H](C)CN(C)[C@H](C)[C@@H](O)[C@]1(C)O,Potency,Papain (Carica papaya),inactive
Nc1ccc([N+](=O)[O-])cc1O,Potency,[4],39.9 µM (active)
same,Potency,[2],6.86 µM (active)
same,Potency,[3],7.7 µM (active)
COc1ccc(-c2cc(=S)ss2)cc1,Potency,[4],11 µM (active)
same,Potency,[2],inactive
same,Potency,[3],inactive
O=C(CCCCCN1CCN(c2ccccc2-c2ccccc2)CC1)NC1CCCc2ccccc21 (stereo not given),Potency,Papain (Carica papaya),inactive
C[N+]1(C)CCC(OC(=O)C(c2ccccc2)c2ccccc2)CC1,Potency,Papain (Carica papaya),inactive
Nc1nc2ccc(Cl)cc2n2c(-c3ccccc3)nnc12,Potency,Papain (Carica papaya),inactive
CN1CC(=O)N/C1=N/C(=O)Nc1cccc(Cl)c1,Potency,[4],inactive
same,Potency,Papain (Carica papaya),inactive
same,Potency,[2],inactive
same,Potency,[3],inactive
Cc1ccc(O)c(-n2nc3ccccc3n2)c1,Potency,[4],4.36 µM (active)
same,Potency,[2],inactive
same,Potency,[3],inactive
O=[N+]([O-])c1ccc(CNc2nc(NCc3cccc(C(F)(F)F)c3)nc3nc[nH]c23)cc1,Potency,[4],1.07 µM (active)
same,Potency,Papain (Carica papaya),inactive
same,activity,[6],-6.92% and 9.66%
same,"activity change, negative = inhibition",[7],-3.71% and 5.72%
same,activity,[8],-49.3% and -10.9%
same,activity,[9],-13.5% and 7.65%
CN(C)CCn1nnnc1SCC1=C(C(=O)O)N2C(=O)[C@@H](NC(=O)Cc3csc(N)n3)[C@H]2SC1,Potency,[4],inactive
same,Potency,[2],inactive
same,Potency,[3],inactive
O=C(CCSCc1ccco1)NNC(=O)N1Cc2ccccc2Oc2ccc(Cl)cc21,Potency,Papain (Carica papaya),inactive
CCN(CC)CCCCNc1ncc2cc(-c3c(Cl)cccc3Cl)c(NC(=O)NC(C)(C)C)nc2n1,Potency,[4],19 µM (active)
same,Potency,Papain (Carica papaya),28.2 µM (active)
same,Potency,[2],1.45 µM (active)
same,Potency,[3],3.65 µM (active)
same,activity,[6],-7.59% and -2.1%
same,"activity change, negative = inhibition",[7],0.993% and 9.36%
same,activity,[8],-17.4% and -14.9%
same,activity,[9],-6.92% and -0.98%
COc1cc(OC)cc(-c2cc3cnc(N)nc3nc2NC(=O)NC(C)(C)C)c1,Potency,Papain (Carica papaya),inactive
C=CCN1C(=O)C(CC(C)C)NC1=S (stereo not given),Potency,[4],23.9 µM (active)
CN(C)[C@@H]1C(=O)C(C(=O)NCN2CCCC2)=C(O)[C@@]2(O)C(=O)C3=C(O)c4c(O)cccc4[C@@](C)(O)C3C[C@@H]12 (stereo not given in full),Potency,[4],inactive
COc1ccc2c(c1)CCC1C2CC[C@@]2(C)C1CC[C@@H]2NCCCCCCN1C(=O)CCC1=O (stereo not given in full),Potency,Papain (Carica papaya),inactive
CN(C)C(N)=NCCC[C@H](N)C(=O)O,Potency,Papain (Carica papaya),inactive
O=C1NC(=O)c2c1c(-c1ccccc1)cc1[nH]c3ccc(O)cc3c21,Potency,Papain (Carica papaya),inactive
C#CC1(O)CC[C@H]2[C@@H]3CCC4=CCCC[C@@H]4[C@H]3CC[C@@]21C (stereo not given in full),Potency,[4],1.74 µM (active)
N#C/C(=C\c1ccc(-c2cc(Cl)ccc2Cl)o1)C(=O)Nc1cccc2ncccc12,Potency,Papain (Carica papaya),inactive
CCCCCCCCCCCCCCCC(=O)OC(C)C,Potency,[4],inactive
same,Potency,[2],inactive
same,Potency,[3],inactive
O=C(CS)Nc1ccccc1,Potency,[4],4.9 µM (active)
same,Potency,[2],inactive
same,Potency,[3],inactive
O=C(Nc1ccncc1)c1cc([N+](=O)[O-])ccc1Cl,Potency,Papain (Carica papaya),inactive
O=C1CN(/N=C/c2ccc([N+](=O)[O-])o2)C(=O)N1,Potency,[4],inactive
O=c1cc(-c2ccccc2)oc2ccccc12,Potency,[4],15.4 µM (active)
same,Potency,[10],50.1 µM (active)
CCNC(=O)[C@H]1O[C@@H](n2cnc3c(N)nc(NCCc4ccc(CCC(=O)O)cc4)nc32)[C@H](O)C1O (stereo not given in full),Potency,Papain (Carica papaya),inactive
O=C(/C=C/c1ccccc1)NCCO,Potency,[4],5.49 µM (active)
COc1ccc(NC(=O)/C=C/c2ccc(Cl)cc2)cc1,Potency,Papain (Carica papaya),inactive
same,activity,[6],-21.5%
same,Potency,[7],24.3 µM (active)
same,activity,[8],-60.9%
same,activity,[9],-10.5%
N.N.N.N.N.N.N.N.N.N.N.N.N.N.O.O.[Ru+4].[Ru+5].[Ru+5],Potency,Papain (Carica papaya),inactive
same,Potency,[10],27.4 µM (active)
same,activity,[6],-14.7%
same,Potency,[7],30.6 µM (active)
same,activity,[8],-45.3%
same,activity,[9],-7.59%
O=Nc1ccc2oc(=O)ccc2c1,Potency,Papain (Carica papaya),inactive
same,activity,[6],0.573%
same,"activity change, negative = inhibition",[7],3.53%
same,activity,[8],-0.856%
same,activity,[9],5.38%
CN[C@H](CC(C)C)C(=O)N[C@H]1C(=O)N[C@@H](CC(N)=O)C(=O)N[C@H]2C(=O)N[C@H]3C(=O)N[C@H](C(=O)N[C@H](C(=O)O)c4cc(O)cc(O)c4-c4cc3ccc4O)[C@H](O)c3ccc(c(Cl)c3)Oc3cc2cc(c3O[C@@H]2O[C@H](CO)[C@@H](O)[C@H](O)[C@H]2O[C@H]2C[C@](C)(N)[C@H](O)[C@H](C)O2)Oc2ccc(cc2Cl)[C@H]1O,Potency,Papain (Carica papaya),inactive
same,Potency,[2],inactive
same,Potency,[3],inactive
NO,Potency,Papain (Carica papaya),inactive
same,activity,[6],3.62%
same,"activity change, negative = inhibition",[7],-5.54%
same,activity,[8],-5.7%
same,activity,[9],4.25%
O=C(O)CC[C@@H](C(=O)O)N1C(=O)c2ccccc2C1=O,Potency,Papain (Carica papaya),inactive
same,activity,[6],-23.9%
same,"activity change, negative = inhibition",[7],-2.85%
same,activity,[8],-12.9%
same,activity,[9],-4.01%
O=C(Nc1ccc2[nH]ncc2c1)C1CCC1,Potency,Papain (Carica papaya),inactive
same,Potency,[2],inactive
same,Potency,[3],inactive
Cn1cc(C2=C(c3ccc(Cl)cc3Cl)C(=O)NC2=O)c2ccccc21,Potency,Papain (Carica papaya),inactive
same,Potency,[2],6.51 µM (active)
same,Potency,[3],6.51 µM (active)
same,Potency,[11],inactive
same,Potency,[12],inactive
same,"activity change, negative = inhibition",[13],2.07% [at 12.7 µM] (inactive)
same,outcome,[14],inactive
COC1=C(OC)C(=O)c2ccccc2C1=O,Potency,Papain (Carica papaya),inactive
same,activity,[6],-44.1%
same,Potency,[7],19.3 µM (active)
same,activity,[8],-23.6%
same,activity,[9],-70.6%
Clc1ccc(N2CCN(Cc3cc4ccccn4n3)CC2)cc1,Potency,Papain (Carica papaya),inactive
